# An excerpt weighted towards active compounds, which were near 18% of everything screened.
# TGFb inhibitor: inhibitors of TGF-b signaling | hit rate 1.2% among 410,000 | HepG2 CAGA-GFP TGF-b/SMAD3 reporter, GFP fluorescence, 18 h; TGF-beta stimulated, 500 pg/mL final | Potency, µM (series often up to 46.1 µM), for inactives: at the top dose activity, negative = inhibition, hits mostly inhibitors; also: potency is read from the fitted curve at half-maximal effect; % is scaled to controls: 0 for no effect and ±100 for the full control effect; nearly all actives have a fitted effect of over 65% in size
#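 TGF-beta reporter screen: HEPG2 CAGA-GFP, 1% FBS, 500 pg/mL TGF-beta final, 18 h; per-cell GFP summed per well; curves fitted and categorized by class.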
# DT40 TDP1 CPT: growth inhibition of DT40 Tdp1-/-;hTDP1 cells with camptothecin (screen for TDP1 inhibitors). AID 686979. Potency, µM (titrated, usually from 46.2 µM), without a hit: at the highest dose activity change, negative = growth inhibition, usual class: inhibitors. chicken DT40 Tdp1-/-;hTDP1 cells + 20 nM CPT, ATP luminescence, 48 h. hit rate 12% among 420,000; also: potency is read from the fitted curve at half-maximal effect; % is scaled to controls: 0 for no effect and ±100 for the full control effect; nearly all actives have a fitted effect of over 55% in size
#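 Cell growth measured by CellTiter-Glo luminescence after a minimum 48 h, 37 C compound exposure with 20 nM CPT in Tdp1-knockout DT40 cells stably expressing hTDP1, seeded 400/well; qHTS titration format.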
# TDP1 inh: blocks human tyrosyl-DNA phosphodiesterase 1; recombinant TDP1, AlphaScreen DNA substrate cleavage; Potency, µM (highest dose often 130 µM), without a hit: at the top dose activity change, negative = inhibition, usual class: inhibitors; hit rate 0.28% among 350,000; AID 485290; Q9NUW8; also: potency is read from the fitted curve at half-maximal effect; % is scaled to controls: 0 for no effect and ±100 for the full control effect; nearly all actives have a fitted effect of over 40% in size
# Target sequence (Q9NUW8 whole entry, looked up): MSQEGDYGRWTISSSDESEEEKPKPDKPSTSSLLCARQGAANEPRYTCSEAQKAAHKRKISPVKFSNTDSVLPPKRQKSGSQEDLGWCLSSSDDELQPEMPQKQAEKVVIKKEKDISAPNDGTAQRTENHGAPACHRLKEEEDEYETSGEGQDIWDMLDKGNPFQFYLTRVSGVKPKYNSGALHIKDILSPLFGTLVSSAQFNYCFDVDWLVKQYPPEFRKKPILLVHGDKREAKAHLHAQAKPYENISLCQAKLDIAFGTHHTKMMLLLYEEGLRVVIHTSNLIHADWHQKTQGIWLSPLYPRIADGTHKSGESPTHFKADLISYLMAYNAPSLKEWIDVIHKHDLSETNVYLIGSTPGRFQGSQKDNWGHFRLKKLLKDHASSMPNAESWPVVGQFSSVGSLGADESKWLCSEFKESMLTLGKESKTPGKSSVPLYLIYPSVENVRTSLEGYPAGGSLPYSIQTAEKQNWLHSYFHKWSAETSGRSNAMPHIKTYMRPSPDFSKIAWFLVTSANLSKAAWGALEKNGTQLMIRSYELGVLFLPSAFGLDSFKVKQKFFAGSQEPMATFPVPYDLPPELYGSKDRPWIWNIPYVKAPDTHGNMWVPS
#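 Here, a 5' biotin and 3' phosphotyrosine-FITC DNA oligonucleotide reports Tdp1 activity: intact substrate bridges AlphaScreen beads, while cleavage leaves a 3' phosphate and drops signal. All incubations at room temperature.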
# IL1B secr inh: inhibitors of inflammasome signaling (IL-1 beta secretion); THP-1 LPS/ATP IL-1B secretion, AlphaLISA, 16 h; stronger effect = lower value; activity change, % at 57.5 µM; hit rate 4.7% among 360,000; AID 743279; in the data active = activity change below about -50%; inconclusive = mostly about -30% to -49%; also: % is scaled to controls: 0 for no effect and ±100 for the full control effect
#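 THP-1 cells pretreated 1 hr with compounds (up to 57.5 uM final), then stimulated with LPS (250 ng/mL final) plus ATP (1.25 mM final); secreted IL-1B measured by AlphaLISA after 16 hr, decreased signal indicating inhibition.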
# TDP1 cell noCPT: qHTS for Inhibitors of human tyrosyl-DNA phosphodiesterase 1 (TDP1): qHTS in cells in absence of CPT; hit rate 15% among 420,000; DT40 Tdp1-/- hTDP1 cells, no CPT, ATP luminescence, 48 h; Potency, µM (series often up to 46.2 µM), for the others: at the highest dose activity change, negative = growth inhibition, most hits filed as inhibitors; also: potency is read from the fitted curve at half-maximal effect; % is scaled to controls: 0 for no effect and ±100 for the full control effect; nearly all actives have a fitted effect of over 55% in size
#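 Stably hTDP1-transfected Tdp1-null chicken DT40 cells were treated with library compounds minus camptothecin and grown for at least 48 hr at 37 °C, after which cellular ATP was quantified by luminescence.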
# HepG2 tox: counter-screen for TGF-b inhibitors: cytotoxicity in HepG2 cells; HepG2 CAGA-GFP viability, ATP luminescence, 18 h; Potency, µM (doses to about 46.1 µM), for the others: at the top dose activity change, negative = cytotoxicity, usual class: cytotoxic; hit rate 0.76% among 410,000; AID 588856; also: potency is read from the fitted curve at half-maximal effect
#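 HepG2 CAGA-GFP cells (1000/well, DMEM with 1% FBS) received compound, then TGF-beta at 500 pg/mL final, and were incubated 18 hours at 37 degrees C. Viability was read by CellTiter-Glo luminescence. Media-only wells were set as complete cell-killing and DMSO as no toxicity.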
# * marks the source's active call; other numbers are inactive results; ? = inconclusive; nt = not tested or not shown; [ ] = dose if it differs, or a comment. Unless noted, calls follow the shape of the dose curve; as a rule, active = well fitted curve in the direction sought with a large enough effect; inconclusive = small, poorly fitted or top-dose-only effect, or another doubt; inactive = no such curve, though single readings can be large; an effect the other way counts as inactive or inconclusive.
SMILES,TGFb inhibitor,DT40 TDP1 CPT,TDP1 inh,IL1B secr inh,TDP1 cell noCPT,HepG2 tox
COc1ccc(/C=C2/Sc3ccc(C(=O)NCCCN4CCOCC4)cc3NC2=O)cc1OC,14µM*,4.6µM*,4%,43,2.6µM*,20µM*
CCOC(=O)N/N=C1/C[C@@H](O)[C@@H](O)[C@@H]2[C@@H]3C(=O)N([C@@H](C)c4ccccc4)C(=O)[C@H]3CC[C@@H]12,nt,nt,6%[21 µM],nt,nt,nt
COc1ccc(C(C#N)=Cc2ccccc2OC)cc1,-7%,6.5µM*,nt,26,5.2µM*,-37%
COc1ccc(-c2csc(NC(C)=O)n2)cc1OC,7%,-30%,7%,?,-22%,2%
CC(C)[C@H](NC(=O)[C@H](CC(=O)O)NC(=O)CNC(=O)[C@@H](N)CCCN=C(N)N)C(=O)O,nt,nt,10%,nt,nt,nt
Nc1cc2c(cc1Br)[nH]c(=O)c1ccccc12,10µM*,?,nt,25,?,-98%
Cc1noc(C)c1CSCC(=O)OCc1nc2ccccc2c(=O)n1CC#N,-28%,-4%,3%,1,-17%,5%
N#CCC(=O)N/N=C\c1cc(Br)ccc1OC/C=C/c1ccccc1,0%,15µM*,2%,-21,26µM*,-2%
CCOC(=O)C1CCCN(S(=O)(=O)c2ccc(Br)s2)C1 (configuration not stated),0%,?,1%,0,-14%,-4%
Cc1ccc(C(C)C)c(OCC(=O)Nc2c(C(=O)c3ccc(F)cc3)oc3ccccc23)c1,2%,-5%,2%,nt,-9%,-8%
COc1ccc(OC)c(CCNC(=O)c2ccc(CS(=O)Cc3ccc(Cl)cc3)o2)c1 (configuration not stated),9%,23µM*,5%,?,?,6%
Cc1c(C)n(Cc2ccccc2)c2ccc(C(=O)NCCc3ccccc3Cl)cc12,0%,21µM*,5%,nt,?,-21%
Cn1c(SCc2cc(=O)c3cc(Cl)ccc3[nH]2)nnc1-c1ccccc1,-13%,13µM*,5%,nt,21µM*,-12%
COc1cc(C)c(Br)cc1S(=O)(=O)NCc1ccccc1,?,1%,0%,16,9%,5%
N/C(=N\OC(=O)c1cccc(F)c1)c1cccc([N+](=O)[O-])c1,9%,-10%,nt,-8,-5%,13%
O=C(Cc1ccccc1)Nc1nc(-c2ccc(F)c(F)c2)cs1,4%,1.8µM*,nt,-14,?,1%
CCn1nc(C)cc1C(=O)Sc1cccc(Br)c1,?,3.7µM*,-4%,-102*,4.6µM*,20µM*
CCCN(CC(=O)Nc1ccc(F)c(F)c1F)C(=O)c1ccc(N2CCCC2=O)cc1,-4%,1%,1%,24,-29%,10%
Cc1ccc2nc(-c3cccc(S(=O)(=O)N4CC(C)OC(C)C4)c3)cn2c1 (configuration not stated),?,?,2%,-25,15µM*,-15%
CCN(CC)Cc1c(O)c(Cl)cc2c(C)c(C)c(=O)oc12,-22%,-13%,0%,11,3%,-17%
COc1cc(Cl)ccc1OC1(C)CCN(Cc2cccc(OC)c2OC)C1 (configuration not stated),-6%,13µM*,nt,-3,16µM*,-41%
Cc1ccc(-n2c3c(c(=O)[nH]c2=O)C(NC(=O)c2ccccc2F)(C(F)(F)F)C(=O)N3)cc1C (configuration not stated),23%,nt,2%,nt,nt,-2%
COc1ccc(-c2noc(N3CCC(C(=O)N(C)c4ccccc4)CC3)n2)cc1,-20%,?,nt,-3,29µM*,-24%
COc1ccc(C(=O)COC(=O)c2nc3nccc(C)n3n2)cc1F,-1%,-12%,0%,-2,-16%,3%
COc1cccc(N2C(=O)CN(Cc3cc(OC)c(OC)c(OC)c3)C2=S)c1,-4%,-3%,nt,27,21µM*,-8%
SMILES,TGFb inhibitor,DT40 TDP1 CPT,TDP1 inh,IL1B secr inh,TDP1 cell noCPT,HepG2 tox
O=C(Nc1nnc(S(=O)(=O)N2CCOCC2)s1)c1ccc(Cl)cc1,-1%,?,nt,-12,?,2%
COC(=O)COc1ccc(S(=O)(=O)NCc2ccncc2)cc1,?,4.1µM*,7%,77,9.2µM*,6%
Cc1cc(C=O)c(C)n1-c1ccc(N2CCCCC2)c([N+](=O)[O-])c1,?,8.2µM*,12%,?,21µM*,-8%
Cc1c(CCOC(=O)C2C3CC4CC(C3)CC2C4)sc[n+]1CC(=O)c1ccc(Br)cc1 (configuration not stated),?,?,-2%,-85*,18µM*,-107%
O=C(Cc1csc(NC(=O)Nc2cccc(Cl)c2)n1)NCc1ccccn1,0%,2.1µM*,7%,-6,2.6µM*,-29%
Cc1cc(C)c(C)c(S(=O)(=O)Nc2cccc(S(=O)(=O)Nc3ccccc3C(=O)O)c2)c1C,-8%,-11%,1%,-11,-16%,-16%
COC(=O)C1=C(C)N(Cc2ccccc2)C(=NCC2CC2)N[C@H]1c1ccccc1,?,21µM*,0%,-14,23µM*,-33%
O=C(CN1C(=O)c2ccccc2C1=O)NC(Cc1ccccc1)C(=O)O (configuration not stated),?,1%,nt,0,9%,-5%
Cc1cc(C)c(S(=O)(=O)NCCc2cc3ccc(C)c(C)c3[nH]c2=O)c(C)c1,?,?,0%,-3,18µM*,3%
CCOc1ccc2nc(NCCNC(=S)NCCCN(C)C)c(C#N)cc2c1,-23%,?,-5%,nt,26µM*,-36%

# Compound activity from PubChem.
